# From PubChem BioAssay AID504332 (National Center for Advancing Translational Sciences (NCATS), 2011)
# Screen size: about 350,000 compounds; about 31,000 (8.9%) were called active. Not shown: some 15% with an inconclusive outcome. This is one part of a sample in which actives are shown more often than they occur. Calls come from the whole dose curve; as a rule, active = well fitted inhibition curve with a large enough effect; inconclusive = small, poorly fitted or top-dose-only effect; inactive = no such curve, though single readings can be large or run the other way.
# Target: Histone-lysine N-methyltransferase EHMT2 (Homo sapiens) (UniProt Q96KQ7)
# Assay: qHTS Assay for Inhibitors of Histone Lysine Methyltransferase G9a; note: nearly all actives have a fitted effect of over 75% in size
# Settings: G9a H3K9 monomethylation, AlphaScreen, 2 h; series mostly up to 59 µM; activity, negative = inhibition: at the top concentration
# Outline: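 Enzyme 20 nM + cpd, 15 min RT; add b-H3K9 pep 500 nM / SAM 20 uM; 2 h RT; anti-H3K9me1 Ab 0.5 ug/mL + SA donor / anti-rabbit acceptor beads 20 ug/mL each, 10 min; AlphaScreen read.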
# % is set by controls: 0 for no effect and ±100 for the full control effect; potency is the fitted concentration of half-maximal effect.
# Chain of Histone-lysine N-methyltransferase EHMT2 (Homo sapiens) (Q96KQ7 913-1193 limits assumed): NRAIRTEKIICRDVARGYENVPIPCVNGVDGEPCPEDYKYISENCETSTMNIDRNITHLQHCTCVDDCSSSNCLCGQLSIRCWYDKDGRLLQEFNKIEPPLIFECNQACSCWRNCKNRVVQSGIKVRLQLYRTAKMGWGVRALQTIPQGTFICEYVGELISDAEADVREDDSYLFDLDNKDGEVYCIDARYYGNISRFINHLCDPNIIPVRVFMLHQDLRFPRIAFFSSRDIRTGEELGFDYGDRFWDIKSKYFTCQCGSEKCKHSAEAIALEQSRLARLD
SMILES,"activity, negative = inhibition",Potency
COc1ccccc1Nc1ncc(C(C)=O)c(C)n1,20.8% [at 102 µM] (inactive),–
Cc1ccc(CNC(=O)CC(NC(=O)c2ccccc2)c2ccccc2)cc1 (stereo not drawn),12.4% [at 12.7 µM] (inactive),–
O=C(CC1N=C2c3ccccc3N=C(SCc3ccc(F)cc3)N2C1=O)NCc1cccs1 (stereo not drawn),3.62% (inactive),–
Cc1ccc(CNC(=O)c2cccc3c2C(=O)c2ccc(N4CCC(C)CC4)cc2S3(=O)=O)cc1,6.64% [at 0.501 µM] (inactive),–
CCn1c(SCC(=O)Nc2ccc(S(=O)(=O)Nc3onc(C)c3C)cc2)nnc1-c1ccccc1,-43.1% (inactive),–
Cc1cc(-c2ccc(C)c(S(=O)(=O)Nc3ccc(S(N)(=O)=O)cc3)c2)on1,-5.1% [at 102 µM] (inactive),–
CCOC(=O)c1cnc2ccc(F)cc2c1Nc1ccc2c(c1)OCCO2,-40.5% (inactive),–
CCCCCCSc1ccc([C@@H]2[C@@H]3C(=O)N(CC)C(=O)[C@@H]3[C@]3(C(=O)OC)CCCCN23)cc1OC,2.26% [at 2.33 µM] (inactive),–
CCc1nccn1S(=O)(=O)c1cc(Br)ccc1Br,4.79% (inactive),–
Cc1nnc(SCC(=O)NCc2ccccc2)s1,-12.5% (inactive),–
Cc1cc(/C=C2/SC(=O)N(CC(=O)N3CCCC3)C2=O)c(C)n1C,–,50.1 µM (active)
CCC(CC)C(=O)N1CCc2cc(OC)c(OC)cc2C1COc1ccc(F)cc1 (stereo not drawn),10.1% (inactive),–
O=C(CC(=O)N/N=C\c1ccc(F)cc1)NCCc1ccccc1,2.67% [at 0.501 µM] (inactive),–
CC(OC(=O)CNS(=O)(=O)/C=C/c1ccccc1)C(=O)Nc1ccc(S(=O)(=O)N2CCCC2)cc1 (stereo not drawn),–,10 µM (active)
O=c1[nH]c(-c2cccs2)nc2ccccc12,10.3% (inactive),–
N/C(=N\OC(=O)c1ccc2c(c1)OCO2)c1ccc(Br)cc1,-36.4% [at 102 µM] (inactive),–
CCOC(=O)C1CCCN(C(=O)c2ccc(-n3ccc4ccccc43)s2)C1 (stereo not drawn),13.9% (inactive),–
CN(C)/N=C/c1cc(Cl)cc([N+](=O)[O-])c1O,-14.3% (inactive),–
CC(O)c1ccc(OCCN(C)c2ccccn2)cc1 (stereo not drawn),-1.26% [at 2.33 µM] (inactive),–
COc1ccc(-c2nnc(SCC(=O)Nc3cccnc3Cl)n2C)cc1,–,20 µM (active)
Cc1ccc(/C=N/NC(=O)CN2CCN(Cc3ccccc3)CC2)s1,14.1% [at 102 µM] (inactive),–
CCc1ccc(C2C(C(=O)Nc3ccccc3)=C(C)Nc3c(C(=O)Nc4ccc(C)cc4)cnn32)cc1 (stereo not drawn),-3.94% (inactive),–
COc1cccc(CNCc2ccc3c(c2)OCO3)c1,–,22.4 µM (active)
CCOc1ccc(NS(=O)(=O)c2ccc(Cl)c(C(=O)N(C)Cc3cccnc3)c2)cc1,9.93% [at 12.7 µM] (inactive),–

SMILES,"activity, negative = inhibition",Potency
O=C(c1cccc([N+](=O)[O-])c1)N1CCN(Cc2ccccc2)CC1,16.3% [at 102 µM] (inactive),–
Cn1c(=O)nc2n(-c3ccc(Br)cc3)c3cccc(Cl)c3cc-2c1=O,-6.92% (inactive),–
c1ccc(-c2noc(-c3cccs3)n2)nc1,9.04% (inactive),–
COc1ccc(-c2cc(C(F)(F)F)n3nc(-c4ccccc4)cc3n2)cc1OC,33.6% (inactive),–
Cc1cccn2c(=O)c(C=O)c(Nc3ccc(S(N)(=O)=O)cc3)nc12,-13.3% [at 102 µM] (inactive),–
CC(C)C(c1nnnn1CCc1ccccc1)N1CCN(C(=O)c2ccco2)CC1 (stereo not drawn),0.196% [at 102 µM] (inactive),–
CC(NC(=O)CN(C)S(=O)(=O)c1ccc(F)cc1)C1CC2CCC1C2 (stereo not drawn),11.8% [at 12.7 µM] (inactive),–
CCOC(=O)c1c(NC(=S)Nc2ccccc2C)sc2c1CCC2,38.7% (inactive),–
O=C(NN1C(=O)C2C3C=CC(C3)C2C1=O)c1ccco1 (stereo not drawn),–,12.6 µM (active)
Cc1ccc(NC(=O)C2CC2c2ccccc2)cc1 (stereo not drawn),18.3% [at 2.33 µM] (inactive),–
CCc1ccc(/C=C2\SC(N3CCOCC3)=NC2=O)cc1,–,50.1 µM (active)
COc1cc(OC)c(NC(=O)c2nc(-c3ccncc3)no2)cc1Cl,6.69% (inactive),–
Cc1ccc2nc3c(cc(C(=O)NC4CCCCC4)c(=N)n3C(C)C)c(=O)n2c1,3.7% (inactive),–
O=C1c2cccc3cccc(c23)C(=O)N1c1cccc(O)c1,21.1% [at 2.33 µM] (inactive),–
COc1ccc(NCc2nnc(SCc3ccccc3)n2-c2ccc(OC)cc2)cc1,–,50.1 µM (active)
CCOC(=O)c1c(NC(=O)NC(C)(C)C)sc2c1CCN(C)C2,7.1% [at 102 µM] (inactive),–
O=C(N/N=C/c1cccc([N+](=O)[O-])c1)c1ccncc1,25.8% [at 102 µM] (inactive),–
Cc1ccc(OCCNC(=O)CNC(=O)c2ccc(C)c(C)c2)cc1,24.7% [at 2.33 µM] (inactive),–
Cc1cccc(C(=O)NCCCN(C)CCCNC(=O)c2cccc(C)c2)c1,10.2% (inactive),–
Cn1c(=O)c([N+](=O)[O-])c(Oc2ccccc2)c2ccccc21,–,39.8 µM (active)
CC(C)CC(NS(=O)(=O)c1ccc2c(c1)oc(=O)n2C)C(=O)NCc1ccccc1Cl (stereo not drawn),-21.4% (inactive),–
Cc1nc2ccccc2n1CC(=O)N/N=C/c1cccnc1,-0.153% [at 102 µM] (inactive),–
COc1ccccc1CNc1ccc(-c2nc(-c3ccccc3C)no2)cc1[N+](=O)[O-],-40.2% (inactive),–
O=C(NCCCc1ccccc1)c1cc(COc2c(F)cccc2F)on1,178% [at 102 µM] (inactive),–

SMILES,"activity, negative = inhibition",Potency
O=C(O)c1ccc(NS(=O)(=O)c2ccc3c(c2)C(=O)c2cc(S(=O)(=O)Nc4ccc(C(=O)O)cc4)ccc2-3)cc1,–,50.1 µM (active)
Brc1ccc(-c2csc(N/N=C/c3cccnc3)n2)cc1,–,14.1 µM (active)
CCOc1ncccc1C(=O)OCC(=O)Nc1cccc(S(=O)(=O)N2CCCCCC2)c1,-1.01% [at 2.33 µM] (inactive),–
Cc1ccc(OCC(=O)N2CCN(S(=O)(=O)c3ccc(Cl)s3)CC2)cc1C,6.17% [at 2.33 µM] (inactive),–
Cc1ccc(OCCNC(=O)CN2C(=O)NC3(CCCC3)C2=O)cc1,19.1% [at 2.33 µM] (inactive),–
O=C1C=C(c2ccnc3cc(Cl)ccc23)C[C@@H](c2ccc3c(c2)OCO3)C1,-18.7% [at 0.501 µM] (inactive),–
COc1ccc(S(=O)(=O)N2CCOCC2)cc1C(=O)NC1CCCCC1,18.8% [at 102 µM] (inactive),–
C/C(CC(=O)NCc1ccc(Cl)cc1)=N\NC(=O)COc1ccc(C)cc1Br,15.9% [at 102 µM] (inactive),–
O=C1C=C(c2cccc(Br)c2)C[C@@H](c2ccc(F)cc2)C1,-5.82% [at 0.501 µM] (inactive),–
CCCn1c(=O)c(C(=O)Nc2cc(C)ccn2)c(O)c2ccccc21,-5.46% [at 0.501 µM] (inactive),–
CCCCN(C(=O)c1nn(C)c(=O)c2ccccc12)c1c(N)n(CCC)c(=O)[nH]c1=O,-30.6% [at 12.7 µM] (inactive),–
CN(Cc1ccc(F)cc1)C(=O)COc1ccc2ccccc2c1,21.6% [at 102 µM] (inactive),–
CN1CCN(C2(CNC(=O)COc3ccc(C(C)(C)C)cc3)CCCCC2)CC1,8.13% (inactive),–
COc1ccc(CC(=O)N2CC(=O)Nc3ccc(Br)cc3C2c2ccc(F)cc2)cc1OC (stereo not drawn),2.61% (inactive),–
Cc1ccccc1CN1CCC(CNC(=O)c2cc3ccc4cccnc4c3[nH]2)CC1,-2.49% (inactive),–
CCN(CC)C(=O)c1sc(NC(=O)c2ccco2)c(C#N)c1C,-19.4% (inactive),–
Cc1cccc(C)c1NC(=O)COC(=O)c1c(C)nn(-c2ccccc2)c1C,–,11.2 µM (active)
C[C@@]12C(=O)N(c3cccc(Br)c3)C(=O)N1[C@H](c1ccc(Cl)cc1)[C@@H]1C(=O)N(C3CCCCC3)C(=O)[C@@H]12,-8.19% [at 102 µM] (inactive),–
O=C(COC(=O)Cn1cnc2ccccc2c1=O)NCC12CC3CC(CC(C3)C1)C2,12.2% (inactive),–
CC(=O)c1ccc(NC(=O)C2CCN(S(=O)(=O)c3c(C)noc3/C=C/c3ccc(C)cc3)CC2)cc1,6.83% (inactive),–
CCN(CC(=O)Nc1ccccc1C(F)(F)F)C(=O)CSCc1c(C)noc1C,9.18% [at 0.501 µM] (inactive),–
Brc1ccc(-c2nn[nH]n2)cc1,9.86% [at 102 µM] (inactive),–
COc1ccccc1-n1c(CNC(=O)c2ccccc2)nnc1SCC(=O)Nc1nnc(C)s1,-4.37% [at 102 µM] (inactive),–
COc1ccc(S(=O)(=O)NCc2cccnc2)cc1NC(=O)c1ccc(C)cc1,-33.4% [at 102 µM] (inactive),–

SMILES,"activity, negative = inhibition",Potency
CCCCOc1ccc(C(=O)Nc2cccc(-c3nc4ccccc4o3)c2C)cc1,-21% (inactive),–
Cc1cccc(NC(=S)NCCN(C2CCCCC2)C2CCCC2)c1,16.8% (inactive),–
O=C(NC1CC(=O)N(c2ccc(F)cc2)C1)c1ccc(S(=O)(=O)N2CCCC2)cc1 (stereo not drawn),-39.5% (inactive),–
CC(CNC(=O)c1nnc(Cc2cccc(F)c2)o1)c1ccccc1 (stereo not drawn),-21.9% (inactive),–
O=C1CN(C(=O)COC(=O)C2CC(=O)N(Cc3ccco3)C2)c2ccccc2N1 (stereo not drawn),–,50.1 µM (active)
CC1CC(C)(C)CC2(C1)NC(=O)N(CC(=O)Nc1nccs1)C2=O (stereo not drawn),13.6% [at 0.501 µM] (inactive),–
O=C(CCS(=O)(=O)c1ccc2c(c1)NC(=O)CS2)NCc1ccccc1Cl,11.3% [at 102 µM] (inactive),–
C=CCOc1ccccc1/C=N/NC(=O)Cc1ccccc1,-1.48% [at 0.501 µM] (inactive),–
Cc1c(NC(=O)/C=C/C(=O)O)cccc1[N+](=O)[O-],–,39.8 µM (active)
CCN(CC)c1ccc(NC(=O)CN2C(=O)c3cccnc3Oc3ccc(Cl)cc32)c(C)c1,–,2.82 µM (active)
CN(CC(=O)NC(=O)Nc1ccccc1F)Cc1ccccc1,2.2% [at 0.501 µM] (inactive),–
Cc1cccc(NC(=O)CN2CCCN(S(=O)(=O)c3ccc(Br)s3)CC2)c1,–,39.8 µM (active)
C=CCOc1ccc(/C=N/NC(=O)C(C)Sc2ccccn2)cc1OCC (stereo not drawn),11.1% (inactive),–
O=C(Nc1ccc(C(=O)OCc2cc(=O)n3nc(C4CC4)sc3n2)cc1)c1ccc(F)cc1,7.88% [at 12.7 µM] (inactive),–
CC(=O)c1ccc(NC(=O)CSc2nnc(NC(=O)Nc3ccccc3)s2)cc1,-21.1% (inactive),–
COc1cc(OC)c(NC(=O)N2CC3CCCN3c3ccccc32)cc1Cl (stereo not drawn),–,8.91 µM (active)
COc1cc([N+](=O)[O-])ccc1NC(=S)N1CCN(c2ccccn2)CC1,–,44.7 µM (active)
CCOC(=O)C1=C(C)Nc2sc(C(=O)c3ccc(Br)cc3)c(N)c2C1c1ccc(C(=O)OC)cc1 (stereo not drawn),0.599% [at 12.7 µM] (inactive),–
O=C(c1cc(-c2ccc(Cl)s2)nc2ccccc12)N1CCOCC1,17% [at 12.7 µM] (inactive),–
CC1CCC(NC(=O)CNC(=O)c2ccc3ccccc3c2)CC1 (stereo not drawn),5.09% [at 0.501 µM] (inactive),–
O=C(c1cccc2ccccc12)N1CCN(c2ccccc2F)CC1,–,2.82 µM (active)
